Assay results published in PubChem BioAssay (NCATS).
Inconclusive results are not listed. Calls of active or inactive are those of the source. Unless noted, calls follow the shape of the full dose curve.

Experiments:
[1] = target: Estrogen receptor (Homo sapiens) (UniProt P03372); experiment: qHTS assay for small molecule antagonists of estrogen receptor alpha signaling (AID 588513; active = well fitted curve in the direction sought with a large enough effect in the signal ratio, with a control signal flat, not every such curve was filed as active; the % refers to the signal ratio; also: % is scaled to controls: 0 for no effect and ±100 for the full control effect)
Sequence of Estrogen receptor (Homo sapiens) (P03372 whole entry, looked up): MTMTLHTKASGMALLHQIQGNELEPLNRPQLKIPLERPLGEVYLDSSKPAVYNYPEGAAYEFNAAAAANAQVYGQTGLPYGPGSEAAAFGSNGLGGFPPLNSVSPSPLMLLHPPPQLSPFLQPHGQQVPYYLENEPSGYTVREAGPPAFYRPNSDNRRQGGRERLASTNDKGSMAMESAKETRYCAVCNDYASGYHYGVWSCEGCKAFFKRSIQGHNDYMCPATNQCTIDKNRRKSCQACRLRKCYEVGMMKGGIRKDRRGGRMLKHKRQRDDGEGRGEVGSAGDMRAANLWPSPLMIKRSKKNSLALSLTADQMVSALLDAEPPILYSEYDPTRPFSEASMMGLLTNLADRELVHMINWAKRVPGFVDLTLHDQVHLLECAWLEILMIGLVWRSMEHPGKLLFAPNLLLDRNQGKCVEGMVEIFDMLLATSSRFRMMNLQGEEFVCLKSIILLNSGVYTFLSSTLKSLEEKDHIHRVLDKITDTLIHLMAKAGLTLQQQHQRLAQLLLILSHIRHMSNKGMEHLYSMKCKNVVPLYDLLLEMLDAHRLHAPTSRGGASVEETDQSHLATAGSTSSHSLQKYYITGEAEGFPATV
How it was run: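 ER-alpha-UAS-bla GripTite HEK 293 cells in medium with 2% charcoal/dextran-treated FBS were preincubated 4 h at 37 C, dosed with compound (1:2 titration), stimulated with 0.5nM 17-beta-estradiol for 18 h, then read by CCF4 beta-lactamase fluorescence.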

[2] = target: Estrogen receptor (Homo sapiens) (UniProt P03372); experiment: qHTS assay for small molecule agonists of estrogen receptor alpha signaling (AID 588514);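 also: 0% = vehicle only and 100% = reference agonist; nearly all actives have a fitted effect of over 70% in size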
How it was run: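 Reporter-gene assay. […] controls beta-lactamase in HEK 293 GripTite cells; after 18 hrs with compound, CCF4 substrate is added for 2 hrs and fluorescence is read.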

[3] = qHTS assay for small molecule antagonists of peroxisome proliferator-activated receptor delta signaling (AID 588535); conditions: HEK293T PPARd-UAS-bla, beta-lactamase FRET ratio, 18 h; 460 nm channel;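 also: cells co-treated with a PPAR-delta agonist as stimulator during compound exposure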
How it was run: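 Cell-based beta-lactamase assay in antagonist mode: 4000 HEK293T PPAR-delta-UAS-bla cells per well, 5 hr preincubation then 18 hr compound incubation at 37 C. IC50 obtained by Hill equation fitting.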

[4] = target: Vitamin D3 receptor (Homo sapiens) (UniProt P11473); experiment: qHTS assay for small molecule agonists of vitamin D receptor signaling (AID 588543);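 also: 0% = DMSO basal and 100% = reference agonist control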
Sequence of Vitamin D3 receptor (Homo sapiens) (P11473 whole entry, looked up): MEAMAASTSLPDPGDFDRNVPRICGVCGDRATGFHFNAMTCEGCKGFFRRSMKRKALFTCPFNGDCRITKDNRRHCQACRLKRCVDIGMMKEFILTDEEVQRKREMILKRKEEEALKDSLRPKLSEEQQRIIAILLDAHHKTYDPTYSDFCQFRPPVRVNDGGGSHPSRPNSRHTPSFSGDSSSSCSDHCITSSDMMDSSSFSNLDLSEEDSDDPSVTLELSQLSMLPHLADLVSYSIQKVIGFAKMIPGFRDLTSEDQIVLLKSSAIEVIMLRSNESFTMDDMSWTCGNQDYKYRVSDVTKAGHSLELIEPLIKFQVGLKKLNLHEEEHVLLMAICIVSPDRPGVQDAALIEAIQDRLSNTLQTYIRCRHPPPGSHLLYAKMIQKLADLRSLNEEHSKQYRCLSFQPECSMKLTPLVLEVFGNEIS
How it was run: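 GeneBLAzer VDR-UAS-bla HEK293T cells in 2% charcoal-stripped FBS medium were dosed with compound titrations for 16 h at 37 °C; CCF4 β-lactamase readout (405 nm ex, 460/530 nm em). EC50 and efficacy from Hill fits, normalized to 50 nM calcitriol (100%) and DMSO (0%).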

[5] = target: Thyroid hormone receptor beta (Homo sapiens) (UniProt P10828); experiment: qHTS assay for small molecule agonists of thyroid hormone receptor beta signaling (AID 588545);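 also: 0% = DMSO only and 100% = 10 nM T3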
Sequence of Thyroid hormone receptor beta (Homo sapiens) (P10828 whole entry, looked up): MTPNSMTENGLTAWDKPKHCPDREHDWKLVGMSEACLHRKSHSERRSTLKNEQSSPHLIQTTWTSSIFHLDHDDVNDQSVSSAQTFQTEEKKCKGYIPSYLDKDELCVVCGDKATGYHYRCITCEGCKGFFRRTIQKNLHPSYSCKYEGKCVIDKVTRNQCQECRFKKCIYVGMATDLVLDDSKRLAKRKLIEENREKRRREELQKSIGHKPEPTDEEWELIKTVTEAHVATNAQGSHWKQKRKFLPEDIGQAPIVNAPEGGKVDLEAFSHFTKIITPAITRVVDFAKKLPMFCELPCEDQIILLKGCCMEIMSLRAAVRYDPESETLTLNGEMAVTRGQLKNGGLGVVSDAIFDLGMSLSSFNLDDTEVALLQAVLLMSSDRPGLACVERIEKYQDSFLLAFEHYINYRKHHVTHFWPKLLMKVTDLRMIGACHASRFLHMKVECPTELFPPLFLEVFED
How it was run: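 Beta-lactamase reporter activity under TR response element control is measured in HEK 293 cells after 18 hrs compound exposure. Signal is ratiometric CCF4 fluorescence, 460/530 nm.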

[6] = target: Thyroid hormone receptor beta (Homo sapiens) (UniProt P10828); experiment: qHTS assay for small molecule antagonists of thyroid hormone receptor beta signaling (AID 588547; active = well fitted inhibition curve with a large enough effect in the signal ratio, with a control signal flat, not every such curve was filed as active; the % refers to the signal ratio;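 also: cells stimulated with 0.4 nM T3 agonist during compound exposure; series mostly up to about 77 µM; % is scaled to controls: 0 for no effect and ±100 for the full control effect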); conditions: TR-UAS-bla HEK293, beta-lactamase ratio, antagonist mode, 18 h
How it was run: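 Inhibition of T3-driven (0.4nM final) beta-lactamase reporter activity was measured over 0.59 nM to 92 uM compound after 18 h at 37 C. The cells were GripTite HEK293 TR-UAS-bla in charcoal/dextran-stripped serum, with CCF4 ratio read-out and IC50 from Hill fits.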

[7] = qHTS assay for small molecule activators of the nuclear factor-kappa B (NF-kB) signaling pathway (AID 651749; active = well fitted activation curve with a large enough effect in the signal ratio; the % refers to the signal ratio; also: series mostly up to about 77 µM; % of control where 0% means no effect); conditions: NF-kB-bla ME-180 cells, beta-lactamase FRET ratio, 16 h; activation: stronger effect = higher value
How it was run: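 Stably transfected ME-180 line; NF-kB response element upstream of beta-lactamase. Treatment: compound or DMSO, 16 hr. Detection: fluorescent FRET substrate.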

[8] = qHTS assay for environmental chemicals that activate the Aryl hydrocarbon Receptor (AhR) signaling pathway (AID 651777; active = well fitted curve in the direction sought with a large enough effect; an effect the other way counts as inactive or inconclusive; also: % of control where 0% means no effect; nearly all actives have a fitted effect of over 15% in size); conditions: 1A2-DRE human hepatoma cells, luciferase, 24 h; activation: stronger effect = higher value
How it was run: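 Reporter gene assay: hepatoma cells with DRE/CYP1A2-luciferase, 24 hr compound incubation at 37 C, 5% CO2, luminescence after One-Glo (30 min, RT).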

[9] = qHTS assay for small molecule agonists of the antioxidant response element (ARE) signaling pathway measured by Nrf2-dependant transcriptional activity (AID 720636; active = well fitted curve in the direction sought with a large enough effect in the repeat runs; an effect the other way counts as inactive or inconclusive;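 also: HepG2 cells with an ARE-driven luciferase reporter; % of control where 0% means no effect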)
How it was run: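 Nrf2-dependent transcription is measured in ARE-luc HepG2 cells: compound is applied for 16 hr at 37 C after a 6 hr attachment period, and luciferase activity is quantified by luminescence using ONE-Glo.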

[10] = qHTS assay for small molecule agonists of the antioxidant response element (ARE) signaling pathway measured by Nrf2-dependant transcriptional activity - cell viability counter screen (AID 720653; active = well fitted curve in the direction sought with a large enough effect in the repeat runs; an effect the other way counts as inactive or inconclusive; also: % is scaled to controls: 0 for no effect and ±100 for the full control effect); conditions: ARE-bla HepG2 viability, CellTiter-Glo ATP luminescence, 16 h; max response: stronger effect = lower value
How it was run: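 Cytotoxicity counter screen: intracellular ATP quantified by CellTiter-Glo luminescence in the same ARE-bla HepG2 plates, after 16 h compound exposure and a 2 h beta-lactamase substrate step.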

[11] = qHTS assay for cell viability of HEK293 cells (AID 743288; active = well fitted curve in the direction sought with a large enough effect; an effect the other way counts as inactive or inconclusive; also: % is scaled to controls: 0 for no effect and ±100 for the full control effect; nearly all actives have a fitted effect of over 50% in size); conditions: ATP luminescence (CellTiter-Glo), 18 h; max response: stronger effect = lower value
How it was run: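 Parental HEK293 cells were seeded at 2,000 cells/well, rested at least 5 h at 37 C, then exposed to compounds in DMSO for 18 h at 37 C. Viability was read as ATP-dependent luciferase luminescence after 30 min at room temperature.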

[12] = qHTS assay for cell viability of the p53RE-bla HCT-116 cell line (AID 743292; active = well fitted curve in the direction sought with a large enough effect; an effect the other way counts as inactive or inconclusive; also: % is scaled to controls: 0 for no effect and ±100 for the full control effect; nearly all actives have a fitted effect of over 55% in size)
How it was run: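 ATP-based luminescence, 16 h compound exposure at 37 C, p53RE-bla HCT-116 cells at 4,000/well.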

[13] = target: Nuclear receptor subfamily 1 group I member 2 (Rattus norvegicus) (UniProt Q9R1A7); experiment: qHTS assay for small molecule activators of the rat pregnane X receptor (rPXR) signaling pathway (AID 651751; call rule not given here; also: 0% is about no effect); conditions: rPXR reporter cells, luciferase (One-Glo), 24 h
Sequence of Nuclear receptor subfamily 1 group I member 2 (Rattus norvegicus) (Q9R1A7 whole entry, looked up): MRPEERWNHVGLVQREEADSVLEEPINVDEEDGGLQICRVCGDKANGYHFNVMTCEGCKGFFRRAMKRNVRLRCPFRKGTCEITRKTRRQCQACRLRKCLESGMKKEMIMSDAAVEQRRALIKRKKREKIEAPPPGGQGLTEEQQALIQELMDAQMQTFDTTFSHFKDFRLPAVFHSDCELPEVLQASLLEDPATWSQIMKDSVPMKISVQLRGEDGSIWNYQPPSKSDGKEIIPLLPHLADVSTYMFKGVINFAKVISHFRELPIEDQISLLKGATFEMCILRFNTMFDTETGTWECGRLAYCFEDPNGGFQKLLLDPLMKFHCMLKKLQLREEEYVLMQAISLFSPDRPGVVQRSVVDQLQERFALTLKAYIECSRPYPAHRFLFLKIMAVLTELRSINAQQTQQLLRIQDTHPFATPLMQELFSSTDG

[14] = qHTS assay for small molecule activators of the human pregnane X receptor (PXR) signaling pathway (AID 720659; call rule not given here; also: 0% is about no effect)
[15] = target: Peroxisome proliferator-activated receptor gamma (Homo sapiens) (UniProt P37231); experiment: qHTS assay for small molecule agonists of peroxisome proliferator-activated receptor gamma signaling (AID 588536; active = well fitted curve in the direction sought with a large enough effect in the signal ratio, with a control signal flat, not every such curve was filed as active; the % refers to the signal ratio;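 also: 0% = DMSO basal wells and 100% = rosiglitazone at 2 µM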)
Sequence of Peroxisome proliferator-activated receptor gamma (Homo sapiens) (P37231 whole entry, looked up): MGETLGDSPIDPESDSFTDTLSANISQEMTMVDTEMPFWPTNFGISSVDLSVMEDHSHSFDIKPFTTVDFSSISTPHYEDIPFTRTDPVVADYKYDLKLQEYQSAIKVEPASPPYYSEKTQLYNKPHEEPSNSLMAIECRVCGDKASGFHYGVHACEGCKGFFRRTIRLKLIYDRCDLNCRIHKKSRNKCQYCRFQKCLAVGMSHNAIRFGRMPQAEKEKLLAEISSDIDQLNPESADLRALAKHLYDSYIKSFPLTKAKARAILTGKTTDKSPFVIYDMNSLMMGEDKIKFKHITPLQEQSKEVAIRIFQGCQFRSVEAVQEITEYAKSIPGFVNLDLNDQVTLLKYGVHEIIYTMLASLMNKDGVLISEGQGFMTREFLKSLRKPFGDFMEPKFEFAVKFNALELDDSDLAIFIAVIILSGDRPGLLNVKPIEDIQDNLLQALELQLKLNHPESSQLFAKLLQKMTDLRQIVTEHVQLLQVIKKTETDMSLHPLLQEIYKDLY
How it was run: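 HEK293 UAS-bla reporter line, 1% charcoal/dextran FBS; titration, 16 h, 37 C; CCF4 loading 2 h RT; fluorescence 460/530 nm. Normalized to rosiglitazone 2 uM = 100%, DMSO = 0%.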

[16] = qHTS assay for small molecule antagonists of retinoid X receptor alpha signaling (AID 588546; active = well fitted inhibition curve with a large enough effect in the signal ratio, with a control signal flat, not every such curve was filed as active; the % refers to the signal ratio;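 also: cells stimulated with 9-cis-retinoic acid as agonist; % is scaled to controls: 0 for no effect and ±100 for the full control effect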); conditions: HEK293T RXRa-UAS-bla, beta-lactamase ratio, antagonist mode; measured here: W530 green channel, cytotoxicity proxy
How it was run: (§1)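 Beta-lactamase reporter inhibition, read as CCF4 fluorescence ratio (ex 405, em 460/530 nm) after 2 h at RT. HEK293T UAS-bla cells, 2500/well, were stimulated with 9-cis-RA at 500 or 100 nM final alongside test compound for 18 h at 37 C.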

[17] = target: Retinoic acid receptor RXR-alpha (Homo sapiens) (UniProt P19793); experiment: as above; conditions: HEK293T RXRa-UAS-bla, beta-lactamase ratio, antagonist mode
Sequence of Retinoic acid receptor RXR-alpha (Homo sapiens) (P19793 whole entry, looked up): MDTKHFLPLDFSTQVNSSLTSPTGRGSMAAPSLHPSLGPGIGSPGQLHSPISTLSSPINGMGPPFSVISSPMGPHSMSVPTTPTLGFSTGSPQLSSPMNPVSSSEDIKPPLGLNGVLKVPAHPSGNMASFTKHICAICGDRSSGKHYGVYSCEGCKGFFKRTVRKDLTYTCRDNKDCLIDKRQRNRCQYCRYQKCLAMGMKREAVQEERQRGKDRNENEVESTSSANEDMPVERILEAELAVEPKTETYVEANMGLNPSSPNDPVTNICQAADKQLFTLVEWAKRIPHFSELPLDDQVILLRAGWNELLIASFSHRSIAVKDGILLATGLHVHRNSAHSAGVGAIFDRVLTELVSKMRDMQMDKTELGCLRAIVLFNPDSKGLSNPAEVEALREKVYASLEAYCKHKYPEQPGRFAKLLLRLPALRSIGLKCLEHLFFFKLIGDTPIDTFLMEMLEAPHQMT
How it was run: as §1

[18] = target: Peroxisome proliferator-activated receptor alpha (Homo sapiens) (UniProt Q07869); experiment: qHTS assay for small molecule agonists of the peroxisome proliferator-activated receptor alpha (PPARalpha) signaling pathway (AID 651778; active = well fitted curve in the direction sought with a large enough effect; an effect the other way counts as inactive or inconclusive; also: % of control where 0% means no effect); conditions: PathHunter PPARalpha complementation, chemiluminescence, 6 h; max response: stronger effect = higher value
Sequence of Peroxisome proliferator-activated receptor alpha (Homo sapiens) (Q07869 whole entry, looked up): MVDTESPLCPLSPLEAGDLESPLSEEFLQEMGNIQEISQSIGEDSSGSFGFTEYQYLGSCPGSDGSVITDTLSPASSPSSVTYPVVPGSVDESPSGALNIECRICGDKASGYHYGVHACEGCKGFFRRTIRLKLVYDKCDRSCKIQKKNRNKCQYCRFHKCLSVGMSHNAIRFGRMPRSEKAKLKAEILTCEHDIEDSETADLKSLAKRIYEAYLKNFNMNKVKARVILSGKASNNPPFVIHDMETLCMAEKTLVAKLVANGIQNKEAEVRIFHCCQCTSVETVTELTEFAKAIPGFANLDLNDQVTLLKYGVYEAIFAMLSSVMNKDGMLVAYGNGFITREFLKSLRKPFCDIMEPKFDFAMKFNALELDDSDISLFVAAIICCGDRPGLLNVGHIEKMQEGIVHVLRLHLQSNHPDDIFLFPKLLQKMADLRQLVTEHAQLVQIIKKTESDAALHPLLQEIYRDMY
How it was run: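 Chemiluminescence from complemented enzyme reported PPARalpha activation in cells after 6 hr of compound treatment at 37 C. The detection reagent was incubated for 60 min at room temperature, and compounds were scored as agonists.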

[19] = qHTS assay for small molecule agonists of retinoid X receptor alpha signaling (AID 588544); conditions: HEK293T RXRa-UAS-bla, beta-lactamase reporter, 18 h; 530 nm emission;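 as to activation: 0% = DMSO basal wells and 100% = reference agonist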
[20] = target: Retinoic acid receptor RXR-alpha (Homo sapiens) (UniProt P19793); experiment: as above

Row | Structure (SMILES) | Potency [1] | Potency [2] | max response [3] | outcome [4] | Potency [5] | activity change % (negative = inhibition) [6] | activation [7] | activation [8] | Potency [9] | max response [10] | max response [11] | Potency [12] | max response [13] | outcome [14] | outcome [15] | max response [16] | max response [17] | max response [18] | max response [19] | Potency [20]
1 | CCCCCCCCCCCCCCCCCC(N)=O | inactive | inactive | 51.4% | inactive | inactive | -14.9% (inactive) | -1.76% (inactive) | -1.31% (inactive) | inactive | 5.14% (inactive) | -6.14% (inactive) | inactive | 4.74% (inactive) | inactive | – | – | – | – | – | –
2 | COC(=O)c1cccc(C)c1S(=O)(=O)NC(=O)Nc1nc(OCC(F)(F)F)nc(N(C)C)n1 | inactive | inactive | 78.8% | inactive | inactive | 11.3% (inactive) | 0.0138% (inactive) | 2.46% (inactive) | inactive | -9.65% (inactive) | -5.64% (inactive) | inactive | -6.52% (inactive) | inactive | inactive | -7.48% | -20.9% (inactive) | -1.42% (inactive) | – | –
3 | C=Cc1ccc(P(c2ccccc2)c2ccccc2)cc1 | inactive | inactive | 16.9% | inactive | inactive | 9.12% (inactive) | 0.802% (inactive) | 0.447% (inactive) | inactive | -10.4% (inactive) | -7.87% (inactive) | inactive | 0.774% (inactive) | inactive | inactive | -0.204% | 3.02% (inactive) | -0.0796% (inactive) | -3.97% | inactive
4 | CCCCCCCC[Si](Cl)(Cl)Cl | inactive | inactive | -4.76% | inactive | inactive | -0.14% (inactive) | -3.66% (inactive) | 3.53% (inactive) | inactive | -9.8% (inactive) | -3.47% (inactive) | inactive | 0.644% (inactive) | inactive | inactive | -3.5% | -13.9% (inactive) | -0.623% (inactive) | -7.78% | inactive
5 | C[Si](Cl)(Cl)[Si](C)(Cl)Cl | inactive | inactive | -5.47% | inactive | inactive | 3.73% (inactive) | -1.71% (inactive) | 0.351% (inactive) | inactive | -3.61% (inactive) | -7.2% (inactive) | inactive | 6.3% (inactive) | inactive | inactive | -10.7% | -4.71% (inactive) | – | -10.2% | inactive
6 | O=C(O)c1ccc2c(c1)C(=O)OC2=O | inactive | inactive | – | inactive | inactive | 1.57% (inactive) | 0.891% (inactive) | 1.29% (inactive) | inactive | -5.37% (inactive) | -7.11% (inactive) | inactive | 0.711% (inactive) | – | inactive | -2.35% | -0.339% (inactive) | -0.399% (inactive) | -9.87% | inactive
7 | C=C(C)C(=O)OCCCCCCCCCCCCCCCC | inactive | inactive | -9.92% | inactive | inactive | -5.63% (inactive) | -3.24% (inactive) | 0.0765% (inactive) | inactive | 0.407% (inactive) | -1.34% (inactive) | inactive | 2.75% (inactive) | inactive | inactive | -3.04% | -1.04% (inactive) | -2.7% (inactive) | -13% | inactive
8 | COC(=O)c1c(Cl)nn(C)c1S(=O)(=O)NC(=O)Nc1nc(OC)cc(OC)n1 | inactive | inactive | -24.6% | inactive | inactive | -5.79% (inactive) | -2.65% (inactive) | -1.75% (inactive) | inactive | -2.6% (inactive) | -3.18% (inactive) | inactive | 1.48% (inactive) | inactive | inactive | -1.74% | – | – | -3.44% | inactive
9 | Cn1c(=O)[nH]c(=O)n(C2CCC(O)CC2)c1=O (stereo not drawn) | inactive | inactive | 54.4% | inactive | inactive | 3.03% (inactive) | -0.274% (inactive) | 1.88% (inactive) | inactive | 7.46% (inactive) | -0.781% (inactive) | inactive | -2.03% (inactive) | inactive | – | -1.59% | -0.444% (inactive) | -2.74% (inactive) | -1.18% | inactive
10 | CCC/C(=N\OCC)C1=C(O)CC(O)(CC(C)S(=O)(=O)CC)CC1=O (stereo not drawn) | inactive | inactive | 9.67% | inactive | inactive | – | -2.79% (inactive) | 3.19% (inactive) | inactive | -10.1% (inactive) | -1.14% (inactive) | inactive | 2.09% (inactive) | inactive | inactive | -7.24% | 3.08% (inactive) | -0.0131% (inactive) | -16.2% | inactive
11 | CNc1nc(=O)n(C2CCCCC2)c(=O)n1C | inactive | inactive | 8.32% | inactive | inactive | – | -1.72% (inactive) | 2.39% (inactive) | inactive | 3.71% (inactive) | -6.85% (inactive) | inactive | -0.0446% (inactive) | inactive | – | -10.4% | 4.07% (inactive) | -0.955% (inactive) | -10.1% | inactive
12 | CC(=O)N(CCN(C(C)=O)C(C)=O)C(C)=O | inactive | inactive | 30.1% | inactive | inactive | -8.71% (inactive) | -1.08% (inactive) | -3.27% (inactive) | inactive | -1.28% (inactive) | -0.359% (inactive) | inactive | -0.996% (inactive) | inactive | inactive | -2.01% | -5.17% (inactive) | 0.299% (inactive) | -4.71% | inactive
